Results: PubChem BioAssay (Tox21)
Where “and” joins values, the source holds several entries; their conditions need not be identical. Equal values may be shown once. Inconclusive results are not listed. Some compounds were tested as several samples or in several runs, with calls that do not always agree. Calls of active or inactive are those of the source. Unless noted, calls follow the shape of the dose curve; as a rule, active = well fitted curve in the direction sought with a large enough effect in the repeat runs; inconclusive = weak or mixed curves; inactive = no such curve, though single readings can be large; an effect the other way counts as inactive or inconclusive.

Legend:
[1] = qHTS assay to identify small molecule antagonists of the progesterone receptor (PR) signaling pathway - cell viability counter screen (AID 1346798); also: nearly all actives have a fitted effect of over 50% in size; also: potency is read from the fitted curve at half-maximal effect
Method in brief: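 PR-UAS-bla HEK293T cells, 3,000/well in 2% charcoal-stripped FBS medium, dosed with compounds plus R5020 agonist and incubated 16 h at 37C. Viability then measured in the same wells by CellTiter-Glo luminescence after 30 min at RT.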

[2] = qHTS assay to identify small molecule antagonists of the TGF-beta/Smad signaling pathway - cell viability counter screen (AID 1346824); also: nearly all actives have a fitted effect of over 50% in size; also: potency is read from the fitted curve at half-maximal effect
Method in brief: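 SBE-bla HEK 293T cells, incubated overnight, then compound plus 0.25 ng/mL TGF-beta1 (stock added) for 5 hr at 37 C. Viability was read in the same wells by CellTiter-Glo luminescence after 30 min at room temperature.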

[3] = qHTS assay to identify small molecule agonists of the TGF-beta/Smad signaling pathway - cell viability counter screen (AID 1346829); also: nearly all actives have a fitted effect of over 45% in size; also: potency is read from the fitted curve at half-maximal effect
Method in brief: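 HEK 293T SBE-bla line, 5 hr compound exposure at 37 C, multiplexed CellTiter-Glo viability read by luminescence.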

[4] = target: Thyrotropin-releasing hormone receptor (Homo sapiens) (UniProt P34981); experiment: qHTS assay to identify small molecule antagonists of the thyrotropin-releasing hormone receptor (TRHR) signaling pathway (AID 1346877; active = well fitted inhibition curve with a large enough effect in the repeat runs, not every such curve was filed as active; also: series mostly up to about 51 µM)
Chain of Thyrotropin-releasing hormone receptor (Homo sapiens) (P34981 whole entry, looked up): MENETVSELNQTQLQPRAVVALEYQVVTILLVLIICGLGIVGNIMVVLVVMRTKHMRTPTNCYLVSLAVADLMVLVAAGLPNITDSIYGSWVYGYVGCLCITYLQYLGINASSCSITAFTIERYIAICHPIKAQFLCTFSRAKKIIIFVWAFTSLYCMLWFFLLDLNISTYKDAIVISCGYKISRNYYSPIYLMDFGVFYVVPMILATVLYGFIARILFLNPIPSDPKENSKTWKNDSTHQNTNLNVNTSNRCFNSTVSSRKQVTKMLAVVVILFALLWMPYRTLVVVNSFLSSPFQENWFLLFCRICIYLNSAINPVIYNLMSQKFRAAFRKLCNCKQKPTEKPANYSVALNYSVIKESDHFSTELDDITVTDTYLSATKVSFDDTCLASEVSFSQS
Method in brief: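 Human TRHR in HEK293 cells; inhibition of the intracellular calcium rise triggered by 1 nM TRH was followed by fluorescence over 3 min. Compounds were run at 15 concentrations, three replicates each.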

[5] = target: Thyrotropin-releasing hormone receptor (Homo sapiens) (UniProt P34981); experiment: qHTS assay to identify small molecule agonists of the thyrotropin-releasing hormone receptor (TRHR) signaling pathway (AID 1346891; calls by dose curve; also: series mostly up to about 58 µM)
Method in brief: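 HEK293 cells expressing TRHR plated 18 h at 37 C/5% CO2, calcium dye-loaded 2 h at 37 C, then compound added (agonist mode); kinetic calcium fluorescence read 3 min at 1 s intervals; 15 concentrations in triplicate.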

[6] = Caspase-3/7 induction in HepG2 cells by small molecules, qHTS assay (AID 1346978); also: nearly all actives have a fitted effect of over 15% in size; also: potency is read from the fitted curve at half-maximal effect
Method in brief: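 Wild-type HepG2 cells, 2,000/well, settled 5 hr at 37 C and 5% CO2, then compound-treated for 17 hr; caspase-3/7 activity read by luminescent Caspase-Glo 3/7 after 30 min at room temperature.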

[7] = Caspase-3/7 induction in CHO-K1 cells by small molecules, qHTS assay (AID 1346980); also: nearly all actives have a fitted effect of over 15% in size; also: potency is read from the fitted curve at half-maximal effect
Method in brief: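 Wild-type CHO-K1 cells exposed to compounds for 17hr at 37 C, 5% CO2. Caspase-3/7 activity then measured by Caspase-Glo 3/7 luminescence after 30min at room temperature.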

[8] = Caspase-3/7 induction in HepG2 cells by small molecules, qHTS cell viability counter screen (AID 1346981); also: nearly all actives have a fitted effect of over 30% in size; also: potency is read from the fitted curve at half-maximal effect
Method in brief: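 The parent HepG2 line is plated at 2,000 cells per well and rested 5 hr before compound pinning from DMSO stocks. Following a 16-hr treatment at 37 C, a fluorogenic live-cell substrate (CellTiter-Fluor) reports viability after 1 hr.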

[9] = target: Nuclear receptor subfamily 1 group I member 2 (Homo sapiens) (UniProt O75469); experiment: Human pregnane X receptor (PXR) small molecule agonists, qHTS assay (AID 1346982); also: nearly all actives have a fitted effect of over 35% in size; also: potency is read from the fitted curve at half-maximal effect
Chain of Nuclear receptor subfamily 1 group I member 2 (Homo sapiens) (O75469 whole entry, looked up): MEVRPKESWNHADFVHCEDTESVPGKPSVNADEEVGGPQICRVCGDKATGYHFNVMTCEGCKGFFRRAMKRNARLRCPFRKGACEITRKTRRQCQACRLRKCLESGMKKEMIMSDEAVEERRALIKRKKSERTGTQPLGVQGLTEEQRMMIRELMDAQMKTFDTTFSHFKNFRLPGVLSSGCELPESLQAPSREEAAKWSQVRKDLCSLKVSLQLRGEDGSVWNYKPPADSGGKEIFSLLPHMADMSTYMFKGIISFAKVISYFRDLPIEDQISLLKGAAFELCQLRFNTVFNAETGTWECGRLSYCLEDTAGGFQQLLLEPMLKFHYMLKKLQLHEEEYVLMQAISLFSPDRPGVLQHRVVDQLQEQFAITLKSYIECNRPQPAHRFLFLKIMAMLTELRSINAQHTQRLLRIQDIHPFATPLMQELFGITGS
Method in brief: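 After plating in 5% charcoal-stripped FBS and a 5 hr rest, PXR-Luc HepG2 cells received compounds in DMSO. Following 24 hr at 37 C, ONE-Glo was added and light output read.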

[10] = target: Cytochrome P450 2C19 (Homo sapiens) (UniProt P33261); experiment: Cytochrome P450 Family 2 Subfamily C Member 19 (CYP2C19) small molecule antagonists: luciferase reporter qHTS assay (AID 1671197); also: nearly all actives have a fitted effect of over 65% in size; also: potency is read from the fitted curve at half-maximal effect
Chain of Cytochrome P450 2C19 (Homo sapiens) (P33261 whole entry, looked up): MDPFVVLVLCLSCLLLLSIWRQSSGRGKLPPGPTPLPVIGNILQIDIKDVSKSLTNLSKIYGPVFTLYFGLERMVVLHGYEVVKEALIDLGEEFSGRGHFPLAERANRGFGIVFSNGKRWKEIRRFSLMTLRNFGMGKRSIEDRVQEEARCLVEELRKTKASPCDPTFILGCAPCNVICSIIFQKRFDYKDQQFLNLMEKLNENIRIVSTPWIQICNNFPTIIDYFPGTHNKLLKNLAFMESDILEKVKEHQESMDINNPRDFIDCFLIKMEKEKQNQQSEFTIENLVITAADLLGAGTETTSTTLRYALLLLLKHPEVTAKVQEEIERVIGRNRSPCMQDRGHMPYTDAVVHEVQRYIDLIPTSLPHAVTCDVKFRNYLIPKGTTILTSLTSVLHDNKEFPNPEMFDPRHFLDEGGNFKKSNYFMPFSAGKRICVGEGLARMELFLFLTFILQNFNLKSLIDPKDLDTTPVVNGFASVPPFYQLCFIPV
Method in brief: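 First, compounds are pinned into enzyme-substrate mix and held 10 min at room temperature. Second, NADPH regeneration solution is added and plates incubate 1 h at 37C. Third, detection reagent is added and luminescence read after 20 min.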

[11] = qHTS assay to identify small molecule agonists of the progesterone receptor (PR) signaling pathway - cell viability counter screen (AID 1346799; calls by dose curve; also: nearly all actives have a fitted effect of over 45% in size; also: potency is read from the fitted curve at half-maximal effect)
Method in brief: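 Counter screen in the PR-UAS-bla HEK293T wells (2% charcoal-stripped FBS, 16 h compound exposure at 37 C) after the bla read. CellTiter-Glo added, 30 min at room temperature, luminescence read as cell viability.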

[12] = Caspase-3/7 induction in CHO-K1 cells by small molecules, qHTS cell viability counter screen (AID 1346979); also: nearly all actives have a fitted effect of over 35% in size; also: potency is read from the fitted curve at half-maximal effect
Method in brief: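 Wild-type CHO-K1 cells (1,500/well) treated with compound after 5 h plating; after 16 h at 37C, viability read as CellTiter-Fluor fluorescence following 1 h reagent incubation, in the same wells as the caspase read.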

[13] = target: Nuclear receptor subfamily 1 group I member 2 (Rattus norvegicus) (UniProt Q9R1A7); experiment: Rat pregnane X receptor (rPXR) activation by small molecules, qHTS assay (AID 1346983); details: rPXR luciferase reporter cells, One-Glo luminescence, 24 h; max activation: stronger effect = higher value; also: potency is read from the fitted curve at half-maximal effect; nearly all actives have a fitted effect of over 20% in size
Chain of Nuclear receptor subfamily 1 group I member 2 (Rattus norvegicus) (Q9R1A7 whole entry, looked up): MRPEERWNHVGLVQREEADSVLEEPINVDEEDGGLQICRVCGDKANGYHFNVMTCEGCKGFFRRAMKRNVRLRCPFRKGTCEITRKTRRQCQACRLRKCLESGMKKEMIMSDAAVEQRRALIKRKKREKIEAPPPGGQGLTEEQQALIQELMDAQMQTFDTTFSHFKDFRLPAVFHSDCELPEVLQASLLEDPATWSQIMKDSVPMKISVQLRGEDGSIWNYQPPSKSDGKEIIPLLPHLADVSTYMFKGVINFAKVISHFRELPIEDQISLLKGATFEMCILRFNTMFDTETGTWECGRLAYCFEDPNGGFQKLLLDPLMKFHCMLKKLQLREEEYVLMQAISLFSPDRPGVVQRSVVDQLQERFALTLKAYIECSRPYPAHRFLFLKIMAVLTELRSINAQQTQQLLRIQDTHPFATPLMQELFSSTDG
Method in brief: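 Cell-based rPXR activation assay: rPXR cells, 2,000 per well, rested 5hr at 37 C, then exposed to compounds in DMSO for 24 hr at 37 C. Luciferase activity read by One-Glo luminescence after 30 min at room temperature.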

[14] = target: Nuclear receptor subfamily 1 group I member 2 (Homo sapiens) (UniProt O75469); experiment: CYP3A4 induction through human pregnane X receptor (PXR) by small molecules, qHTS assay (AID 1346984); also: nearly all actives have a fitted effect of over 40% in size
Method in brief: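 Human PXR activation is tracked via CYP3A4 promoter-luciferase in DPX-2 (HepG2) cells. Compounds treat cells for 24hr at 37C, and luminescence is read after One-Glo.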

[15] = target: Nuclear receptor subfamily 1 group I member 2 (Homo sapiens) (UniProt O75469); experiment: Human pregnane X receptor (PXR) activation by small molecules, qHTS assay (AID 1346985); also: potency is read from the fitted curve at half-maximal effect; nearly all actives have a fitted effect of over 40% in size
Method in brief: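 DPX-2 cells (HepG2 co-transfected with a PXR response element and a CYP3A4-promoter luciferase construct) were seeded at 2,000 per well, rested 5 hr at 37C, then exposed to DMSO-dissolved compounds for 24 hr. Activation was read as luciferase luminescence.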

[16] = target: Cytochrome P450 2D6 (Homo sapiens) (UniProt P10635); experiment: Cytochrome P450 Family 2 Subfamily D Member 6 (CYP2D6) small molecule antagonists: luciferase reporter qHTS assay (AID 1671196); also: nearly all actives have a fitted effect of over 50% in size; also: potency is read from the fitted curve at half-maximal effect
Chain of Cytochrome P450 2D6 (Homo sapiens) (P10635 whole entry, looked up): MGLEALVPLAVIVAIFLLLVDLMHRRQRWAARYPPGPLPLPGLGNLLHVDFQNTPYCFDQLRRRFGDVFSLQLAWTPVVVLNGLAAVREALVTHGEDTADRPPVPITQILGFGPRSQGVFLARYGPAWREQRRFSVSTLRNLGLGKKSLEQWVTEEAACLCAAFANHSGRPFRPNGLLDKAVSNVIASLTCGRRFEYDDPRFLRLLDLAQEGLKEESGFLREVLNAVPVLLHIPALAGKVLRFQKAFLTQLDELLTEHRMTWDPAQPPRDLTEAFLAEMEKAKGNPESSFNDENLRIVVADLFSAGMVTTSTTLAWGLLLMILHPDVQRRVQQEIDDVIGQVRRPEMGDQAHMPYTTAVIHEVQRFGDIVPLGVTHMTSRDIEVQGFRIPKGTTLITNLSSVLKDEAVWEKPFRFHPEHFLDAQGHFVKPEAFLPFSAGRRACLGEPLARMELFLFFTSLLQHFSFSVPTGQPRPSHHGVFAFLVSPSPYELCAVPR
Method in brief: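 Quantitative HTS of Tox21 chemicals against CYP2D6 using a luminescent proluciferin substrate. After NADPH addition, 1 h room-temperature reaction; luminescence recorded 20 min post detection reagent.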

[17] = qHTS assay to identify small molecule agonists of the TGF-beta/Smad signaling pathway (AID 1346859; active = well fitted activation curve with a large enough effect in the signal ratio in the repeat runs, not every such curve was filed as active; the % refers to the signal ratio; also: series mostly up to about 77 µM)
Method in brief: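 SBE-bla HEK293T cells plated overnight, then compound exposure for 5 h at 37 C. Beta-lactamase reporter read with LiveBLAzer B/G FRET substrate after 2 h at room temperature, fluorescence at 405 nm excitation, 460/530 nm emission.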

[18] = Human pregnane X receptor (PXR) small molecule agonists, qHTS cell viability counter screen (AID 1346977); also: nearly all actives have a fitted effect of over 50% in size; also: potency is read from the fitted curve at half-maximal effect
Method in brief: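 PXR-Luc HepG2 cells (2,000/well, 5% charcoal-stripped FBS) preincubated 5 hr, then exposed to compounds 24 hr at 37 C. Viability read in the same wells by CellTiter-Fluor fluorescence, reagent added at 23 hr, 1 hr incubation.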

| Compound | Potency [1] | Potency [2] | Potency [3] | Potency [4] | Potency [5] | Potency [6] | Potency [7] | Potency [8] | Potency [9] | Potency [10] | Potency [11] | Potency [12] | Potency [13] | Potency [14] | Potency [15] | Potency [16] | Potency [17] | Potency [18] |
| --- | --- | --- | --- | --- | --- | --- | --- | --- | --- | --- | --- | --- | --- | --- | --- | --- | --- | --- |
| CC[C@H]1O[C@]2(CC[C@@H]1C)C[C@@H]1C[C@@H](C/C=C(\C)C[C@@H](C)/C=C/C=C3\CO[C@@H]4[C@H](O)C(C)=C[C@@H](C(=O)O1)[C@]34O)O2 | 68 µM (active) | 54.5 µM (active) | 54.5 µM (active) | inactive | inactive | 30.4 µM (active) | 13.6 µM (active) | 42.9 µM (active) | 6.06 µM (active) | 19.8 µM (active) | – | – | – | – | – | – | – | – |
| C[C@@H]1C[C@H]2[C@@H]3CCC4=CC(=O)C=C[C@]4(C)[C@@]3(Cl)[C@@H](O)C[C@]2(C)[C@@]1(OC(=O)c1ccco1)C(=O)CCl | inactive | inactive | inactive | inactive | inactive | – | – | – | – | 9.77 µM (active) | inactive | 23.7 µM (active) | 2 µM (active) | inactive | 4.47 µM (active) | 3.89 µM (active) | – | – |
| CCCC1O[C@@H]2C[C@H]3[C@@H]4CCC5=CC(=O)C=C[C@]5(C)[C@H]4[C@@H](O)C[C@]3(C)[C@]2(C(=O)CO)O1 (some centres not stated) | inactive | – | inactive | inactive | inactive | inactive | inactive | – | – | 39.9 µM (active) and inactive | inactive | 61.2 µM (active) and 61.1 µM (active) | 12.6 µM (active) | – | – | – | – | – |
| CCCCN(CCCC)c1ccc(C(=O)c2ccccc2C(=O)O)c(O)c1 | inactive | inactive | inactive | – | inactive | – | – | – | – | – | 24.6 µM (active) | – | – | – | – | inactive | – | – |
| Nc1nc2ccccc2n1Cc1ccc(F)cc1 | inactive | inactive | inactive | inactive | inactive | inactive | inactive | – | 26.6 µM (active) | 15.5 µM (active) | – | 23.7 µM (active) | – | – | – | 0.692 µM (active) | inactive | – |
| CCOC(=O)O[C@H](C)OC(=O)c1ccc2c(c1)cc(C(=O)NC1CCN(C(C)C)CC1)n2Cc1cc(-c2ccc(Cl)s2)on1 | 22.7 µM (active) | – | 45.8 µM (active) | inactive | inactive | 45.4 µM (active) | – | 50.9 µM (active) | inactive | 46.9 µM (active) | 22.7 µM (active) | 14.3 µM (active) | – | – | – | 37.3 µM (active) | – | 45.4 µM (active) |
| CCCCCCCCCCCC[N+](C)(C)CCCCCCCCCCCC | 43.3 µM (active) | 43.6 µM (active) | 34.7 µM (active) | inactive | inactive | – | inactive | 27.3 µM (active) | inactive | 35.6 µM (active) | 19.3 µM (active) | 17.2 µM (active) | – | – | – | 20 µM (active) | – | 27.3 µM (active) |
| C=CC(=O)OCC(CO)(COC(=O)C=C)COC(=O)C=C | 17.3 µM (active) and 27.3 µM (active) | – | – | inactive | inactive | 19.4 µM (active) and 24.3 µM (active) | 2.44 µM (active) and 6.11 µM (active) | 17.3 µM (active) and 21.7 µM (active) | – | 25.3 µM (active) and 22.4 µM (active) | 27.4 µM (active) and 30.6 µM (active) | – | – | – | – | 40.1 µM (active) and 63.3 µM (active) | – | – |
| CCOc1nc2cccc(C(=O)OC(C)OC(=O)OC3CCCCC3)c2n1Cc1ccc(-c2ccccc2-c2nn[nH]n2)cc1 (configuration not stated) | 21.7 µM (active) | – | – | – | – | – | 43.2 µM (active) | – | 24.3 µM (active) | – | 19.3 µM (active) | 34.3 µM (active) | – | – | – | – | – | – |
| Cc1cc(O)c(C(C)(C)C)cc1Sc1cc(C(C)(C)C)c(O)cc1C | 30.6 µM (active) | 48.9 µM (active) | 34.6 µM (active) | – | – | 30.6 µM (active) | inactive | 54.4 µM (active) | 10.8 µM (active) | 0.398 µM (active) | 27.3 µM (active) | 2.73 µM (active) | – | – | – | 25.1 µM (active) | – | 13.7 µM (active) |
| CCCCCCCCCCCCCCCCCC[N+](C)(C)Cc1ccccc1 | 27.6 µM (active) | 49.5 µM (active) | 49.5 µM (active) | – | – | – | inactive | 55 µM (active) | – | 56.9 µM (active) | 7.77 µM (active) | – | – | – | – | 0.18 µM (active) | – | 11 µM (active) |
| Clc1ccc2cc3ccccc3cc2c1 | inactive | inactive | inactive | inactive | inactive | inactive | inactive | inactive | – | 79.6 µM (active) | – | inactive | – | – | – | inactive | – | inactive |
| Cc1cccc2c1cc1ccc3cccc4ccc2c1c34 | inactive | inactive | inactive | inactive | inactive | inactive | inactive | – | inactive | inactive | – | – | – | – | – | inactive | – | – |
| O=C(OCC(COC(=O)c1ccccc1)(COC(=O)c1ccccc1)COC(=O)c1ccccc1)c1ccccc1 | inactive | inactive | inactive | inactive | inactive | inactive | inactive | inactive | inactive | 3.55 µM (active) | – | inactive | – | – | – | inactive | inactive | inactive |
| CCOC(=O)c1nc(C(Cl)(Cl)Cl)n(-c2ccc(Cl)cc2Cl)n1 | 61.1 µM (active) | inactive | inactive | – | – | inactive | inactive | – | 19.3 µM (active) | 5.03 µM (active) | 61.1 µM (active) | 54.5 µM (active) | – | – | – | 14.2 µM (active) | – | 54.5 µM (active) |
